Inconclusive results are not listed. Calls of active or inactive are those of the source. The call rests on the fitted dose curve; in most records, active means well fitted curve in the direction sought with a large enough effect; inconclusive means small, poorly fitted or top-dose-only effect, or another doubt; inactive means no such curve, though single readings can be large; an effect the other way counts as inactive or inconclusive.
Columns and labels:
[1] = qHTS assay to identify small molecule inhibitors of chordoma cells - UCH-2 (AID 1259356); further: series mostly up to about 46 µM; on the % scale 0 is the no-effect control and ±100 the full control effect
[2] = P-glycoprotein substrates identified in KB-8-5-11 adenocarcinoma cell line, qHTS therapeutic library screen (AID 1346987); conditions: outcome: dose series up to 44.5 µM; further: series mostly up to about 44 µM; on the % scale 0 is the no-effect control and ±100 the full control effect; nearly all actives have a fitted effect of over 65% in size
Outline: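 Luminescence from CellTiter-Glo, read 5 min after addition, quantified survival of KB-8-5-11 (P-gp-overexpressing) cells exposed to compounds for 72 h. AC50 was derived from concentration-response curves.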

[3] = NS1 protein of Zika virus - qHTS assay to identify small molecule inhibitors in human HEK 293 cells (AID 1347053);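 further: series mostly up to about 46 µM; plate controls were infected untreated cells for no effect and uninfected cells for full effect; nearly all actives have a fitted effect of over 55% in size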
Outline: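 Compound-treated (1 h pre-infection) HEK 293 cells infected with ZIKV MR766, MOI = 0.5; after 24 h at 37 C, NS1 read by TR-FRET; data normalized to uninfected and infected controls.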

[4] = qHTS of pediatric cancer cell lines to identify multiple opportunities for drug repurposing: Primary screen for TC32 cells (AID 1347089); further: on the % scale 0 is the no-effect control and ±100 the full control effect; nearly all actives have a fitted effect of over 60% in size
Outline: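 Luminescent ATP read-out (CellTiter-Glo) of metabolically active TC32 cells after 48 h exposure. Concentration-response curves came from 11-point (MIPE, 0.78 nM–46 µM) or 8-point (NPC, 0.59 nM–46 µM) primary titrations; follow-up used 11 points.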

[5] = qHTS of pediatric cancer cell lines to identify multiple opportunities for drug repurposing: Primary screen for DAOY cells (AID 1347090);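 further: series mostly up to about 46 µM; plate controls were DMSO for no effect and bortezomib for full effect; nearly all actives have a fitted effect of over 55% in size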
Outline: (§1)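 Cell viability, CellTiter-Glo luminescence; 500-1,000 cells/well, 8- or 11-point titration, 48 h compound exposure at 37 degrees C, 5% CO2. Controls: DMSO neutral, bortezomib 2.3 µM final as positive.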

[6] = qHTS of pediatric cancer cell lines to identify multiple opportunities for drug repurposing: Primary screen for SJ-GBM2 cells (AID 1347091);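 further: plate controls were DMSO neutral control for no effect and bortezomib for full effect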
Outline: as §1

[7] = qHTS of pediatric cancer cell lines to identify multiple opportunities for drug repurposing: Primary screen for A673 cells (AID 1347092); further: on the % scale 0 is the no-effect control and ±100 the full control effect; nearly all actives have a fitted effect of over 45% in size
Outline: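 Cell viability of A673 measured by CellTiter-Glo ATP luminescence after 48 hours compound exposure. Dilution series spanned 0.78 nM to 46 µM (MIPE, 11-point) or 0.59 nM to 46 µM (NPC, 8-point); bortezomib 2.3 uM positive control.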

[8] = qHTS of pediatric cancer cell lines to identify multiple opportunities for drug repurposing: Primary screen for SK-N-MC cells (AID 1347093);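 further: series mostly up to about 46 µM; plate controls were DMSO neutral control for no effect and bortezomib for full effect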
Outline: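 Metabolically active cells were quantified by ATP-dependent luminescence (CellTiter-Glo, 15 min at room temperature) following 48 h treatment. Cells had been plated at 500-1,000 per well and settled for 5 h beforehand.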

[9] = qHTS of pediatric cancer cell lines to identify multiple opportunities for drug repurposing: Primary screen for BT-37 cells (AID 1347094);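 further: series mostly up to about 57 µM; plate controls were DMSO for no effect and bortezomib for full effect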
Outline: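 Primary screen of approved and investigational compounds on cells in growth media at 37 degrees C, 5% CO2. MIPE set at 11-point and NPC set at 8-point dilutions; viability scored by ATP-based luminescence at 48 hours.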

CC(CN(C)C)C(C)(O)Cc1ccc(Cl)cc1 (stereo not drawn)
inactive: outcome [1] | outcome [2] | outcome [3] | outcome [4] | outcome [5] | outcome [6] | outcome [7] | Potency [8] | outcome [9]

Cn1cc(C(=O)[C@@H]2CCc3nc[nH]c3C2)c2ccccc21
inactive: outcome [1] | outcome [2] | outcome [3] | outcome [4] | outcome [5] | outcome [6] | outcome [7] | Potency [8] | outcome [9]

CCCOC(=O)c1ccc(N)cc1
inactive: outcome [1] | outcome [2] | outcome [3] | outcome [4] | outcome [5] | outcome [6] | outcome [7] | Potency [8] | outcome [9]

Cc1ncc(CO)c(CN)c1O
inactive: outcome [1] | outcome [2] | outcome [3] | outcome [4] | outcome [5] | outcome [6] | outcome [7] | Potency [8] | outcome [9]

O=C(/C=C/c1ccccc1)OCc1ccccc1
inactive: outcome [1] | outcome [2] | outcome [3] | outcome [4] | outcome [5] | outcome [6] | outcome [7] | Potency [8] | outcome [9]

COc1ccc2cc(CCC(C)=O)ccc2c1
inactive: outcome [1] | outcome [2] | outcome [3] | outcome [4] | outcome [5] | outcome [6] | outcome [7] | Potency [8] | outcome [9]

CC(=O)N[C@@H](Cc1ccc(O)cc1)C(=O)O
inactive: outcome [1] | outcome [2] | outcome [3] | outcome [4] | outcome [5] | outcome [6] | outcome [7] | Potency [8] | outcome [9]

NS(=O)(=O)c1cc2c(cc1C(F)(F)F)NCNS2(=O)=O
inactive: outcome [1] | outcome [2] | outcome [3] | outcome [4] | outcome [5] | outcome [6] | outcome [7] | Potency [8] | outcome [9]

Cc1cc(=O)[nH]c(=S)[nH]1
inactive: outcome [1] | outcome [2] | outcome [3] | outcome [4] | outcome [5] | outcome [6] | outcome [7] | Potency [8] | outcome [9]

COC(=O)c1ccc(O)cc1
inactive: outcome [1] | outcome [2] | outcome [3] | outcome [4] | outcome [5] | outcome [6] | outcome [7] | Potency [8] | outcome [9]

Cc1cc(-n2nc3ccc(Cl)cc3n2)c(O)c(C(C)(C)C)c1
inactive: outcome [1] | outcome [2] | outcome [3] | outcome [4] | outcome [5] | outcome [6] | outcome [7] | Potency [8] | outcome [9]

Cc1ccc(C(C)C)c(O)c1
inactive: outcome [1] | outcome [2] | outcome [3] | outcome [4] | outcome [5] | outcome [6] | outcome [7] | Potency [8] | outcome [9]

NS(=O)(=O)c1cc(C2(O)NC(=O)c3ccccc32)ccc1Cl (stereo not drawn)
inactive: outcome [1] | outcome [2] | outcome [3] | outcome [4] | outcome [5] | outcome [6] | outcome [7] | Potency [8] | outcome [9]

O=S1(=O)OC(c2ccc(O)cc2)(c2ccc(O)cc2)c2ccccc21
inactive: outcome [1] | outcome [2] | outcome [3] | outcome [4] | outcome [5] | outcome [6] | outcome [7] | Potency [8] | outcome [9]

NC(N)=NCCN1CCCCCCC1
inactive: outcome [1] | outcome [2] | activity change, negative = inhibition [3] -1.99% [at 0.593 µM] | activity change, negative = cytotoxic [4] 19.1% [at 0.594 µM] | activity change, negative = cytotoxic [5] 7.11% [at 0.597 µM] | activity change, negative = cytotoxic [6] 15.5% [at 0.597 µM] | activity change, negative = cytotoxic [7] 2.24% [at 0.597 µM] | activity change, negative = cytotoxic [9] 4.17% [at 0.745 µM]

CCS(=O)(=O)CCn1c([N+](=O)[O-])cnc1C
inactive: outcome [1] | outcome [2] | outcome [3] | outcome [4] | outcome [5] | outcome [6] | outcome [7] | outcome [9]

CCCCCCCCCCC(CO)CCCCCCCC (stereo not drawn)
inactive: outcome [1] | outcome [2] | outcome [3] | outcome [4] | outcome [5] | outcome [6] | outcome [7] | Potency [8] | outcome [9]

C/C(=C(\CCO)SS/C(CCO)=C(\C)N(C=O)Cc1cnc(C)nc1N)N(C=O)Cc1cnc(C)nc1N
inactive: outcome [1] | outcome [2] | outcome [3] | outcome [4] | outcome [5] | outcome [6] | outcome [7] | Potency [8] | outcome [9]

CC(=O)OC[C@H]1O[C@@](COC(C)=O)(O[C@H]2O[C@H](COC(C)=O)[C@@H](OC(C)=O)[C@H](OC(C)=O)[C@H]2OC(C)=O)[C@@H](OC(C)=O)[C@@H]1OC(C)=O
inactive: outcome [1] | outcome [2] | outcome [3] | outcome [4] | outcome [5] | outcome [6] | outcome [7] | Potency [8] | outcome [9]

NS(=O)(=O)c1ccc(C(=O)O)cc1
inactive: outcome [1] | outcome [2] | outcome [3] | outcome [4] | outcome [5] | outcome [6] | outcome [7] | Potency [8] | outcome [9]

NS(=O)(=O)c1ccc(NC(=O)CCC(=O)O)cc1
inactive: outcome [1] | outcome [2] | outcome [3] | outcome [4] | outcome [5] | outcome [6] | outcome [7] | Potency [8] | outcome [9]

Cc1cc(O)cc(C)c1Cl
inactive: outcome [1] | outcome [2] | outcome [3] | outcome [4] | outcome [5] | outcome [6] | outcome [7] | Potency [8] | outcome [9]

O=C(O)c1ccccc1OP(=O)(O)O
inactive: outcome [1] | outcome [2] | outcome [3] | outcome [4] | outcome [5] | outcome [6] | outcome [7] | Potency [8] | outcome [9]

CC(C)(C)C(=O)OCOC(=O)[C@@H]1N2C(=O)[C@@H](NC(=O)[C@H](N)c3ccccc3)[C@H]2SC1(C)C
inactive: outcome [1] | outcome [2] | outcome [3] | outcome [4] | outcome [5] | outcome [6] | outcome [7] | Potency [8] | outcome [9]

CC1(c2ccccc2)OC(C(=O)O)=CC1=O (stereo not drawn)
inactive: outcome [1] | outcome [2] | outcome [3] | outcome [4] | outcome [5] | outcome [6] | outcome [7] | Potency [8] | outcome [9]

Source: PubChem BioAssay (NCATS)
